Data as given in PubChem BioAssay (NCATS).
Inconclusive results are not listed. The source made the active and inactive calls. Calls follow the shape of the dose curve; as a rule, active = well fitted curve in the direction sought with a large enough effect; inconclusive = small, poorly fitted or top-dose-only effect, or another doubt; inactive = no such curve, though single readings can be large; an effect the other way counts as inactive or inconclusive.

Experiments:
[1] = MultiTox-Fluor Cytotoxicity Assay - LYMP1-003 - Live Cells (AID 962); details: LYMP1-003 lymphoblastoid cells, MultiTox-Fluor live-cell protease fluorescence; series mostly up to 92.2 µM;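 also: cells exposed to compound for 16 hours at 37 °C; cytotoxic hits lower the live-cell protease signal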
In short: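 Acute cytotoxicity is scored as a drop in live-cell protease activity in human lymphoblastoid LYMP1-003 cells after 16 hr compound exposure at 37 C. AC50 values come from Hill-equation modelling of concentration-response data.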

[2] = Cell Viability - LYMP1-003 - Assay at 24 hr (AID 963); details: LYMP1-003 lymphoblastoid cell viability; series mostly up to 92.2 µM
In short: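 Cytotoxicity is scored as a concentration-dependent fall in ATP-linked luciferase signal in human lymphoblastoid LYMP1-003 cells treated 24 hr at 37 C in complete culture medium.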

[3] = Cell Viability - LYMP1-003 - Assay at 40 hr (AID 964); details: LYMP1-003 lymphoblastoid viability; series mostly up to 92.2 µM; also: nearly all actives have a fitted effect of over 60% in size
Description: NIH Chemical Genomics Center [NCGC]
NIH Molecular Libraries Screening Centers Network [MLSCN]
National Institutes of Environmental Health Sciences [NIEHS]
National Toxicology Program [NTP]
We have developed a 1536-well cell-based assay for quantitative high throughput screening (qHTS) against a number of cell lines to determine in vitro cytotoxicity of small molecules. This particular assay uses a human lymphoblastoid cell line (LYMP1-003) purchased from Coriell Institute for Medical Research.
NCGC Assay Protocol Summary:
The CellTiter-Glo luminescent cell viability assay (Promega) is a homogeneous method to measure the number of viable cells in culture. The end point readout of this assay is based on quantitation of intracellular ATP, an indicator of metabolic activity, using the luciferase reaction. […]
Using the CellTiter-Glo luminescent cell viability assay, the amount of cellular ATP was measured in the lymphoblastoid cell line with complete culture medium following compound treatment for 40 hours. […] Library compounds were measured for their ability to cause acute toxicity in the cell line, as reflected by a decrease in intracellular ATP levels, in a concentration-dependent manner. […] AC50 values were determined from concentration-response data modeled with the standard Hill equation. […]
8. Detection; Luminescence; Viewlux plate reader […]

[4] = Cell Viability - LYMP2-003 (AID 965); details: LYMP2-003 lymphoblastoid cell viability; series mostly up to 92.2 µM;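 also: cells exposed to compounds for 24 h before reading; nearly all actives have a fitted effect of over 50% in size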
In short: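 Acute cytotoxicity is scored as a concentration-dependent drop in intracellular ATP, measured by luciferase luminescence in human lymphoblastoid cells treated for 24 hours at 37 C. AC50 values derive from Hill-equation modelling.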

[5] = Cell Viability - LYMP2-004 (AID 966); details: LYMP2-004 lymphoblastoid cell viability, qHTS; series mostly up to 92.2 µM; also: nearly all actives have a fitted effect of over 65% in size
In short: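 qHTS cytotoxicity: human lymphoblastoid line, 24 hr compound treatment, 37 C, complete medium. Viability read as cellular ATP via luciferase luminescence; tetraoctylammonium bromide served as positive control.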

[6] = Cell Viability - LYMP2-005 (AID 967); details: LYMP2-005 lymphoblastoid cell viability; series mostly up to 92.2 µM
In short: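 qHTS viability screen in LYMP2-005 cells: 24 h at 37 C with compound, ATP luminescence via CellTiter-Glo, AC50 from Hill curves.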

[7] = Cell Viability - LYMP2-009 (AID 968); details: LYMP2-009 lymphoblastoid cell viability; series mostly up to 92.2 µM; also: nearly all actives have a fitted effect of over 55% in size
[8] = Cell Viability - LYMP2-011 (AID 969); details: LYMP2-011 lymphoblastoid cells viability; series mostly up to 92.2 µM; also: nearly all actives have a fitted effect of over 60% in size
In short: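 In this qHTS cytotoxicity format, compounds are tested across concentrations on human lymphoblastoid cells in complete medium for 24 hours at 37 C. Viability is taken as cellular ATP measured by luciferase luminescence.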

[9] = Cell Viability - LYMP2-013 (AID 970); details: LYMP2-013 lymphoblastoid cells viability; series mostly up to 92.2 µM; also: nearly all actives have a fitted effect of over 55% in size
In short: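 Cytotoxicity is scored as a concentration-dependent drop in intracellular ATP in human lymphoblastoid cells after 24 hr compound exposure at 37 C. ATP is quantified by luciferase luminescence, and AC50 values come from Hill-equation modeling.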

[10] = Cell Viability - LYMP2-015 (AID 971); details: LYMP2-015 lymphoblastoid cell viability; series mostly up to 92.2 µM; also: nearly all actives have a fitted effect of over 55% in size
In short: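 Cells are seeded at 2500 per well and incubated 5 hr at 37 C. Compounds are added across a concentration series for 24 hr at 37 C. CellTiter-Glo is added, and luminescence is read after 30 min at room temperature.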

Measured: outcome

CC(=O)C(C)=O
inactive: all assays above

NC(=O)c1ccccc1
not listed: [6]
inactive: all other assays above
